Data on 8 molecules can be found in PubChem BioAssay (NCI).

This is part of a sample that, as a whole, favours compounds with a hit. Of some 83,000 tested, about 20% had one in any assay.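 Note: values are percent growth. 100 is the growth of untreated cells, values between 100 and 0 indicate rising inhibition; between -100 and 0 indicates cell death.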 Unmarked numbers belong to inactive results. Calls of active or inactive are those of the source. How the source made its calls: active means growth percent below 10; inactive means the rest.

Test systems include NCI-H23 lung; NCI-H226 lung; NCI-H322M lung; HOP-62 NSCLC; NCI-H460 lung; NCI-H522 lung; A549/ATCC NSCLC; 786-0 renal; COLO 205 colon; DU-145 prostate; K-562 leukemia; MALME-3M melanoma; MDA-MB-231 breast; RXF 393 renal; SF-268 CNS; SF-295 CNS; SF-539 CNS; UACC-257 melanoma; M14 melanoma.
Common to all, as to experiment: NCI-60 one-dose screen, 48 h (100 = growth as untreated, 0 = no growth, -100 = all killed)
Conditions in all cases: 10 µM unless noted

For the molecule `COc1cc(/C=C/c2cc(/C=C/c3ccc(O)c(OC)c3)n(C(=O)c3ccccc3Br)n2)ccc1O`, the growth with NCI-H23 lung is 17.7%; with NCI-H226 lung it was 38.5%; with NCI-H322M lung, 39.5%; in the experiment with HOP-62 NSCLC, 43.5%; in the experiment with NCI-H460 lung, 9.15% (active); in the experiment on NCI-H522 lung, 4.2% (active). The growth with A549/ATCC NSCLC was 41.7%; with 786-0 renal it was 9.91% (active); in the experiment on COLO 205 colon, 23.9%; in the experiment with DU-145 prostate, 28.9%; in the experiment with K-562 leukemia it was 3.62% (active); in the experiment on MALME-3M melanoma it was 23.4%. In addition, the growth in the experiment with MDA-MB-231 breast was 39.7%; with RXF 393 renal it was -3.83% (active); in the experiment on SF-268 CNS, 28%; with SF-295 CNS, -29.7% (active); in the experiment on SF-539 CNS, 4.02% (active); with UACC-257 melanoma it was 87.1%. Besides, the growth in the experiment on M14 melanoma is 5.42% (active).

On to `COc1ccc(-c2cc(C(=O)Nc3ccc(C)cc3)nc3[nH]c(=O)sc23)cc1`, for which the growth in the experiment on NCI-H23 lung is 75.4%; with NCI-H226 lung, 80.1%; in the experiment on NCI-H322M lung it was 78.5%; with HOP-62 NSCLC, 84.7%; in the experiment on NCI-H460 lung it was 68.8%; in the experiment on NCI-H522 lung, 24.3%. Moreover, the growth was 50.6% with A549/ATCC NSCLC; 65.2% in the experiment on 786-0 renal; 78.8% with COLO 205 colon; 89.6% with DU-145 prostate; 61.9% with K-562 leukemia; 73.3% in the experiment on MALME-3M melanoma. The growth is 86.3% in the experiment on MDA-MB-231 breast; 85.8% in the experiment with RXF 393 renal; 88.7% in the experiment with SF-268 CNS; 70.7% in the experiment on SF-295 CNS; 75.6% in the experiment with SF-539 CNS; 51.4% in the experiment on UACC-257 melanoma. Also, the growth in the experiment on M14 melanoma is 70.8%.

In the case of `C=CCOC(=O)C1=C(C)NC2=C(C(=O)CCC2)C1c1ccc(F)cc1` (configuration not stated), the growth was 92.4% in the experiment on NCI-H23 lung; 89.9% in the experiment on NCI-H226 lung; 95.6% in the experiment with NCI-H322M lung; 85.9% in the experiment on HOP-62 NSCLC; 106% in the experiment on NCI-H460 lung; 82.4% in the experiment with NCI-H522 lung. Further, the growth with A549/ATCC NSCLC was 97.3%; in the experiment with 786-0 renal, 99.9%; in the experiment with COLO 205 colon it was 103%; in the experiment on DU-145 prostate it was 113%; in the experiment with K-562 leukemia, 96.3%; with MALME-3M melanoma it was 111%. Besides, the growth in the experiment on MDA-MB-231 breast was 98%; in the experiment with RXF 393 renal it was 111%; with SF-268 CNS it was 106%; in the experiment with SF-295 CNS, 102%; in the experiment with SF-539 CNS, 102%; in the experiment on UACC-257 melanoma, 92.8%. The growth with M14 melanoma is 96.1%.

As to `CCCCCCCCCCCCCCCCCC(=O)OCCCCCCCCCCCCC`, the growth in the experiment with NCI-H23 lung was 108%; in the experiment with NCI-H226 lung it was 97.2%; with NCI-H322M lung, 130%; with HOP-62 NSCLC, 125%; with NCI-H460 lung, 117%; with NCI-H522 lung, 111%. In addition, the growth with A549/ATCC NSCLC was 99.5%; in the experiment with 786-0 renal, 119%; in the experiment on COLO 205 colon, 121%; with DU-145 prostate, 117%; with K-562 leukemia, 119%; in the experiment with MALME-3M melanoma, 130%. The growth in the experiment with MDA-MB-231 breast is 135%; in the experiment on RXF 393 renal, 109%; in the experiment on SF-268 CNS, 106%; in the experiment on SF-295 CNS it was 117%; in the experiment on SF-539 CNS, 101%; with UACC-257 melanoma, 108%. In the experiment with M14 melanoma, the growth is 114%.

Regarding `COc1cc(C2CC(c3ccc(C)cc3)=NN2C=O)ccc1Oc1ccnc2cc(Cl)ccc12` (configuration not stated), the growth with NCI-H23 lung is 58.6%; with NCI-H226 lung it was 49.1%; with NCI-H322M lung, 91.1%; in the experiment with HOP-62 NSCLC it was 3.38% (active); in the experiment with NCI-H460 lung, 62.7%; with NCI-H522 lung it was 28.3%. Further, the growth in the experiment with A549/ATCC NSCLC is 67.8%; with 786-0 renal, 18%; in the experiment with COLO 205 colon, 108%; with DU-145 prostate it was 89%; in the experiment on K-562 leukemia it was 109%; with MALME-3M melanoma, 98%. Moreover, the growth with MDA-MB-231 breast was 36.1%; in the experiment with RXF 393 renal, 0.362% (active); in the experiment with SF-268 CNS, 16.3%; with SF-295 CNS it was 1.79% (active); in the experiment with SF-539 CNS it was 4.72% (active); in the experiment on UACC-257 melanoma it was 103%. Also, the growth in the experiment with M14 melanoma was 106%.

With `COc1cc(C2CC(c3ccc(Cl)cc3)=NN2C=O)ccc1Oc1ccnc2cc(Cl)ccc12` (configuration not stated), the growth in the experiment on NCI-H23 lung was 65.2%; in the experiment with NCI-H226 lung, 51.4%; in the experiment on NCI-H322M lung, 88.2%; in the experiment with HOP-62 NSCLC it was 53.1%; with NCI-H460 lung it was 65.2%; in the experiment with NCI-H522 lung it was 47.2%. For the same molecule, the growth was 59.1% in the experiment with A549/ATCC NSCLC; 78.6% with 786-0 renal; 94.5% in the experiment with COLO 205 colon; 85.7% in the experiment with DU-145 prostate; 72.5% with K-562 leukemia; 64% in the experiment on MALME-3M melanoma. Also, the growth in the experiment on MDA-MB-231 breast is 56.9%; in the experiment on RXF 393 renal, 64.2%; in the experiment on SF-268 CNS, 68.6%; in the experiment on SF-295 CNS it was 66.2%; in the experiment on SF-539 CNS, 66.2%; in the experiment on UACC-257 melanoma, 66.8%. Moreover, the growth in the experiment on M14 melanoma was 92.4%.

With `O=C(Nc1ccc(Br)cc1)Nc1cccc(Br)c1`, the growth in the experiment with NCI-H23 lung was 18.4%; in the experiment on NCI-H226 lung, 53.1%; in the experiment on NCI-H322M lung it was 55.4%; in the experiment with HOP-62 NSCLC, 56.6%; in the experiment with NCI-H460 lung, 12.2%; in the experiment with NCI-H522 lung, -28.5% (active). Besides, the growth in the experiment on A549/ATCC NSCLC was 32.1%; in the experiment on 786-0 renal, 68.6%; in the experiment on COLO 205 colon it was 28.1%; in the experiment with DU-145 prostate, 30.7%; with K-562 leukemia it was 4.34% (active); with MALME-3M melanoma, 60.2%. Besides, the growth in the experiment on MDA-MB-231 breast was 66.6%; with RXF 393 renal, 105%; in the experiment on SF-268 CNS, 69%; with SF-295 CNS, 28.1%; with SF-539 CNS it was 76.6%; in the experiment with UACC-257 melanoma, 36.3%. The growth with M14 melanoma was 24.1%.

On to `Cc1ccc(C)c2c1SC1=NNC(Oc3ccc(Cl)cc3)=C(C#N)C(=N)N12`, for which the growth was 92.7% in the experiment on NCI-H23 lung; 94.2% with NCI-H226 lung; 101% in the experiment on NCI-H322M lung; 103% in the experiment with HOP-62 NSCLC; 99.9% in the experiment with NCI-H460 lung; 87.9% in the experiment on NCI-H522 lung. For the same molecule, the growth with A549/ATCC NSCLC was 108%; with 786-0 renal it was 110%; in the experiment with COLO 205 colon it was 105%; in the experiment with DU-145 prostate, 112%; with K-562 leukemia, 95.1%; with MALME-3M melanoma, 123%. Also, the growth in the experiment with MDA-MB-231 breast was 99.6%; with RXF 393 renal it was 118%; with SF-268 CNS, 113%; with SF-295 CNS, 93.7%; in the experiment with SF-539 CNS, 103%; in the experiment on UACC-257 melanoma, 101%. Moreover, in the experiment with M14 melanoma, the growth was 107%.
